Results: PubChem BioAssay (NCI)
Compounds without any hit were thinned out: in the full panel of roughly 79,000, 15% have a hit. Calls of active or inactive are those of the source. Cut-off read from the data, not from the text of the source: active = growth inhibition above about 70%; inactive = the rest.

Assay: NCI Yeast Anticancer Drug Screen. Data for the rad50 strain (AID 155);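 note: 0% = growth of vehicle-only cultures of the same strain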
Conditions: S. cerevisiae rad50 strain growth inhibition; at 50.0 µM; hits give high values
Method in brief: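 Relative growth inhibition (compound vs vehicle) was measured in yeast with a defined repair-gene alteration.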
For `O=C1C(O)CCN1C1CCCCC1` (configuration not stated), the growth inhibition was 10.7% (inactive). In the case of `C[P+](C)(C)c1ccccc1`, the growth inhibition is reported as -16.6% (inactive). In the case of `Cc1nc2c(SCc3ccccc3)ncnc2o1`, the growth inhibition is reported as 16.1% (inactive). For `BrC1(C2(Br)N(c3ccccc3)CCN2c2ccccc2)N(c2ccccc2)CCN1c1ccccc1`, the growth inhibition was 53% (inactive). In the case of `CCOC(=O)C(F)(F)C(F)(F)C(F)(F)F`, the growth inhibition is reported as 5.45% (inactive). For `CC(=O)Nc1nc(NC(C)=O)c2nc(C)cnc2n1`, the growth inhibition was 4.45% (inactive). In the case of `CCOC(=O)NC(=O)c1cn(CC(=O)NCC(=O)NCC(=O)N2CCN(CCn3c(C)nc(C(N)=O)c3N)CC2)c(=O)[nH]c1=O`, the growth inhibition is reported as 12.8% (inactive). For `Cc1cc(C)[n+]([O-])c(C)c1`, the growth inhibition was -14.6% (inactive). For `CCN(CC)c1c(C)nnn1C1OC(COC(C)=O)C(OC(C)=O)C(OC(C)=O)C1OC(C)=O` (configuration not stated), the growth inhibition was -0.8% (inactive). For `C[Si](C)(/C(=C/COCc1ccccc1)CCOC1CCCCO1)c1ccccc1` (configuration not stated), the growth inhibition was -5.4% (inactive). For `N#Cc1cnsc1`, the growth inhibition was -4.15% (inactive). With `O=[N+]([O-])c1ccc(N/N=C/c2ccccn2)nc1` the growth inhibition was 8.1% (inactive). For `COC(=O)CCC(=O)NC1=C(NCc2ccccc2)C(=O)c2ccccc2C1=O`, the growth inhibition was 26.8% (inactive). With `CC1=CC(OC2CCCCO2)CC(C)(C)C1` (configuration not stated) the growth inhibition was -5.2% (inactive). For `CCCCN(CCCC)CC(O)c1cc2ccc(Cl)cc2nc1-c1ccc(Cl)cc1` (configuration not stated), the growth inhibition was 65.2% (inactive). In the case of `COC(=O)NC(Nc1ccc(Cl)cc1Cl)(C(F)(F)F)C(F)(F)F`, the growth inhibition is reported as 44.6% (inactive). With `S=c1c2ccccc2c(=S)n2n1CC=CC2` the growth inhibition was 7.6% (inactive).
